# Measurements published in the supplement of paper PMC6555819.
# Experiments:
# Assay in all cases: PBM binding z-score (relative to random genomic background probes); higher = stronger binding; sequences stand for … in GC…GCGATTGACAGCGTAGAATGAAGG
# [1] = tested on: PPARg:RXRa DBDmut IVT, anti-RXR (DBD mutation: RXRa K156A/R161A, NR concentration 270 nM, RXRa partner concentration 90 nM)
# Summary of the method: (§1)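 Scanned fluorescence from custom Agilent 4×180K protein-binding microarrays was regression-normalized. Binding z-scores use random background probes as reference. Ligand-free nuclear receptor dimers were incubated on the arrays for 1 h and detected with antibodies against each partner (one per run).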
# [2] = tested on: PPARg:RXRa IVT, anti-PPARg (NR concentration 270 nM, RXRa partner concentration 90 nM)
# Summary of the method: as §1
# [3] = tested on: PPARg DBDmut:RXRa IVT, anti-PPARg (DBD mutation: PPARg1 K132A/R137A, NR concentration 270 nM, RXRa partner concentration 90 nM)
# Summary of the method: as §1
# [4] = tested on: PPARg DBDmut IVT, anti-PPARg (DBD mutation: PPARg1 K132A/R137A, NR concentration 270 nM)
# Summary of the method: as §1
# [5] = tested on: PPARg homodimer (NR concentration 180 nM)
# Summary of the method: as §1
# [6] = tested on: PXR:RXRa (NR concentration 270 nM, RXRa partner concentration 90 nM)
# Summary of the method: as §1
# [7] = tested on: PXR homodimer (NR concentration 270 nM)
# Summary of the method: as §1
# [8] = tested on: RARa:RXR (NR concentration 270 nM, RXRa partner concentration 90 nM)
# Summary of the method: as §1
# [9] = tested on: RARa homodimer (NR concentration 270 nM)
# Summary of the method: as §1
# [10] = tested on: RARb:RXRa (NR concentration 270 nM, RXRa partner concentration 90 nM)
# Summary of the method: as §1
# [11] = tested on: RARb homodimer (NR concentration 270 nM)
# Summary of the method: as §1
# [12] = tested on: RARg:RXRa (NR concentration 270 nM, RXRa partner concentration 90 nM)
# Summary of the method: as §1
# [13] = tested on: RARg homodimer (NR concentration 270 nM)
# Summary of the method: as §1
# [14] = tested on: RXRa DBDmut IVT, anti-RXR (DBD mutation: RXRa K156A/R161A, NR concentration 90 nM)
# Summary of the method: as §1
# [15] = tested on: RXRa homodimer (NR concentration 180 nM)
# Summary of the method: as §1
# [16] = tested on: THRa:RXRa (NR concentration 90 nM, RXRa partner concentration 90 nM)
# Summary of the method: as §1
# [17] = tested on: THRa homodimer (NR concentration 90 nM)
# Summary of the method: as §1
# [18] = tested on: VDR homodimer (NR concentration 270 nM)
# Summary of the method: as §1
Sequence,PBM binding z-score [1],PBM binding z-score [2],PBM binding z-score [3],PBM binding z-score [4],PBM binding z-score [5],PBM binding z-score [6],PBM binding z-score [7],PBM binding z-score [8],PBM binding z-score [9],PBM binding z-score [10],PBM binding z-score [11],PBM binding z-score [12],PBM binding z-score [13],PBM binding z-score [14],PBM binding z-score [15],PBM binding z-score [16],PBM binding z-score [17],PBM binding z-score [18]
TCGAGTAGGTAAGGGGCATTCAGAATGGCGTCGA,1.59,0.472,-0.991,-1.03,0.148,-0.173,-0.537,-0.00481,-0.369,0.496,0.551,-0.117,-0.0823,-0.0222,0.0821,-0.336,-0.325,0.178
CCTGCTAGGTCATGGTCAGCTTATCTACAGTATG,4.34,3.48,0.0412,-0.178,1.32,1.35,-0.301,2.36,0.172,3.81,3.15,3.67,4.7,1.86,3.01,2.97,1.52,0.201
TGAATGAGGTTAAAGATCAGGGAGCGTGGCGTCG,2.38,3.63,0.471,-0.164,0.404,1.83,-0.192,2.89,-0.32,1.78,0.534,1.95,0.676,0.869,3.86,2.43,0.271,-0.0422
TCATAAAGGTAAAGGTGAAAGTCGAACGATATGA,2.88,3.1,1.14,0.528,1.69,1.3,-0.127,2.37,0.551,2.66,1.86,2.14,2.08,1.06,2.73,1.73,-0.454,0.0173
ACTGGCAGGCCAAGGGTCACTCAAGATTAGTCCG,-0.446,2.2,-0.302,-0.62,1.74,2.97,-0.0528,3.8,-0.0207,3.4,3.66,4.14,3.64,-0.0715,3.95,2.71,0.159,1.11
TAGCCTAGGTGAGATCGGGCCAGTATACGCTATA,0.128,1.07,-0.934,-1.25,-0.915,-0.281,-0.98,0.347,-1.23,-0.0511,-0.246,-0.235,0.0324,-1.2,-0.204,1.52,-0.733,-0.357
CCGAATAGGTTATGGGGCATTCAGGCAACGGTGA,1.26,1.71,-0.226,-0.668,0.678,0.141,-0.0555,0.892,0.0562,1.27,1.11,1.06,0.917,0.132,1.31,0.696,-0.0047,-0.175
GATACCGGGTCAAGGCCAGAGTACGCGTATTGAT,2.4,4.67,0.967,0.0234,0.895,2.62,0.124,2.97,0.054,3.9,3.05,4.34,3.93,0.478,4.58,3.49,1.25,1.07
TCTAGTTGGTCACGGAGTTCACACACGACGGGTA,2.4,2.92,1.45,0.822,1.92,4.53,3.62,2.15,0.649,2.87,3.11,2.99,2.63,1.79,2.81,1.66,0.539,5.75
CCTACTGGGCCACGAAAGGTCTTTGATTCAGTGA,4.89,5.29,0.279,-0.311,0.598,0.109,-0.43,0.284,-0.304,0.791,1.03,0.285,0.261,-0.372,0.067,1.06,-0.141,-0.432
GCGACTGGGGCAAAGCAGGTTAGCATAAGGTTGG,4.21,3.26,-0.633,-1.6,-0.037,-0.216,-0.676,0.00756,-0.55,0.773,0.654,0.256,0.429,-0.341,0.0651,2.28,-0.225,-0.542
CAAACTAGGTCAAAGTCAAAGTCGGTTTGTGCCA,8.48,8.78,4.97,3.93,1.7,1.63,-0.171,2.61,0.68,4.01,3.06,3.87,4.41,2.32,3.11,2.81,0.817,1.05
CCGACTGGGGCAGAAAGGTTACTATACCATCCGG,2.21,1.68,-0.665,-1.26,0.373,0.533,-0.207,1.18,-0.156,1.53,1.91,1.26,1.23,-0.158,1.3,0.534,-0.377,-0.181
CCTACTGGGCCAAGAAAGGTCATTGATTCAGTGA,3.49,3.92,-0.232,0.143,2.98,5.1,1.18,5.31,1.75,3.89,4.44,3.99,3.46,0.261,4.4,3.43,0.419,2.23
CCTCGGAGGACAACAGGAGGTCAGAGCTGCCAGA,0.299,0.564,-0.994,-1.03,1.72,2.02,0.105,2.3,0.364,2.84,3.64,3.37,2.98,0.172,1.76,2.89,1.04,1.21
TCATATAGGTAAACAGATGAAAGTCCGTAAGTTA,3.98,2.76,1.5,0.808,0.603,0.869,0.583,0.622,1.28,0.483,0.099,0.636,0.431,1.38,0.703,0.419,-0.0722,0.455
CGAACTCGGTCATTGACAGGACAGTGAATAGTAA,2.98,2.26,-0.213,-0.299,0.0566,0.137,-0.233,0.436,-0.219,2.14,1.42,2.12,2.49,0.678,0.736,0.661,-0.331,0.676
ATCTCTAGGTAAAGGTTCAGTGAATCCCGAGGAT,2.8,3.07,1.06,0.461,0.615,0.795,0.0698,0.886,0.514,1.32,1.24,1.03,1.05,0.869,1.01,1.1,0.351,1.99
CCTAGTTGGTCAGGAGCTCACACACCGGATATGA,0.512,0.377,0.181,-0.1,0.317,-0.386,-0.151,-0.201,0.575,0.469,0.161,0.446,0.601,-0.0483,0.0648,-0.298,-0.103,0.545
CATGCTAGGTCAATGGTCAGCTAAAGCAGCTCGC,3.11,3.53,-0.274,-0.0398,1.14,0.721,-0.406,1.82,-0.113,3.87,3.11,3.81,4.43,1.63,2.29,2.38,0.438,0.0964
TAACCAAGGTGAAGGTCGTTGATCCCTCTGTAGA,1.46,2.78,-0.196,-0.741,0.785,1.48,0.489,1.92,-0.478,2.12,1.83,1.4,1.38,0.174,1.87,2.32,0.878,0.809
GGAATGAGGGCATTCGAGTTGATAGCATGGCGAT,4.4,3.1,1.13,-0.209,0.811,4.13,1.54,1.44,-0.137,1.72,0.662,1.15,1.22,3.43,0.995,3.3,0.191,3.8
CGAACTAGGTCAGAAGAGGACAGTGAAGGATGAT,7.13,7.32,3.38,1.51,1.15,2.5,-0.0219,2.42,0.202,3.05,2.53,2.68,3.66,0.392,1.03,4.34,0.406,0.275
ATCTGTAGGTAAAGTTCAGTGAAAGATCGATAGA,1.48,2.2,1.04,0.902,1.06,1.41,1.84,0.99,0.559,2.53,2.24,1.86,2.25,1.35,1.16,0.595,-0.247,1.83
CCTCGGAGGACAACAGGAGGTCAGACCTGCCAGA,0.294,0.546,-0.564,-0.997,1.43,2.11,0.241,2.19,0.183,2.89,3.55,3.39,3.43,0.289,1.93,2.83,1.02,1.25
CGAACTAGGTAAGAACAGGACAGTGAAGGATGAT,3.73,2.52,0.465,0.0684,0.00147,-0.257,-0.137,-0.362,-0.184,-0.143,-0.183,0.0419,0.345,-0.391,-0.0524,0.664,-0.177,-0.504
TCTCGGAGGGCACGAAAGGTCAGAGCTCGACATC,1.78,2.45,-0.111,-0.16,3,5.57,0.576,5.45,0.74,4.79,5.03,6.01,6.16,1.09,5.58,4.4,0.163,1.1
CCTACTGGGCCATCCAGAGGTCATTGATCATATG,4.14,4.6,0.419,0.464,2.88,5.05,2.23,4.9,0.594,3.21,4.32,4.63,3.39,0.256,3.69,3.29,1.41,3.33
CGGCCTAGGTCAGGGCCAGTATAGGAGGAACGTT,0.747,1.22,-2.1,-2.32,-0.013,0.223,-0.954,0.858,-0.476,3.17,2.4,2.84,3.41,-0.731,1.5,1.8,0.0895,-0.395
